# The panel holds about 83,000 compounds, 20% with a hit somewhere; the sample as a whole holds those more often.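 Interpretation: 100, growth as untreated; towards 0, rising growth inhibition; 0, no net growth; 0 to -100, cell death. Compounds scoring below 10 were considered active.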 A number with no mark means an inactive call. Activity calls are given as the source filed them.
# Legend:
# Assay in all cases: NCI-60 one-dose screen, 48 h (100 = growth as untreated, 0 = no growth, -100 = all killed)
# Details in all cases: 10 µM unless noted
# T-47D breast = system: T-47D breast
# BT-549 breast = system: BT-549 breast
# MDA-MB-435 melanoma = system: MDA-MB-435 melanoma
# SW-620 colon = system: SW-620 colon
# MCF7 breast = system: MCF7 breast
# HCT-116 colon = system: HCT-116 colon
# HCC-2998 colon = system: HCC-2998 colon
# KM12 colon = system: KM12 colon
Structure (SMILES),growth (T-47D breast),growth (BT-549 breast),growth (MDA-MB-435 melanoma),growth (SW-620 colon),growth (MCF7 breast),growth (HCT-116 colon),growth (HCC-2998 colon),growth (KM12 colon)
c1cc(C2CCCCC2)ccc1-c1cnc2nonc2n1,20.7%,9.82% (active),-28.4% (active),22%,7.11% (active),4.27% (active),8.72% (active),14.2%
Cc1cccc(N=NC(=S)NNc2cccc(C)c2)c1,97.6%,134%,112%,107%,92.8%,109%,104%,124%
NC(N)=N/N=C/c1cccc(Cl)c1Cl,81.5%,65.9%,4.26% (active),-4.72% (active),17.6%,67.9%,7.38% (active),10.5%
O=C(Nc1cccc(-n2ccc3c(NC(=O)c4ccccc4)nccc32)c1)c1ccc(N2CCOCC2)c(C(F)(F)F)c1,7.57% (active),25.2%,5.17% (active),26.9%,14%,12.5%,8.77% (active),7.93% (active)
CC1OC(n2c3ccccc3c3c4c(c5c6ccccc6[nH]c5c32)C(=O)N(CCN2CCOCC2)C4=O)CC(O)C1O (stereo unspecified),11%,36.9%,41.5%,27.8%,13.3%,24.3%,30%,30.7%
O=C(O)c1ccccc1Oc1cc(-c2ccco2)nc(OCCN2CCOCC2)n1,97.2%,96.6%,101%,115%,102%,97.9%,108%,111%
O=[N+]([O-])c1ccc(N/N=C\c2ccc(O)cc2O)nc1,38.5%,38%,45%,56.4%,27.4%,21.3%,10.6%,29.2%
CCCCCCCCCCCCCCCC1=NCCN1,-15.4% (active),98%,0.615% (active),7.4% (active),32%,34.6%,73.8%,64.1%
N#Cc1ccc(-c2ccc(-c3cccs3)o2)cc1F,23.7%,78%,94.8%,98.5%,26.4%,64.5%,91.5%,83.2%
COc1cc(CN(CCC(O)N2CCCC2=O)Cc2ccc3c(c2)OCO3)cc(OC)c1OC (stereo unspecified),96%,101%,103%,108%,96.8%,92.4%,113%,105%
CC(C)(C)[Si](C)(C)OC1[C@@H](O[Si](C)(C)C(C)(C)C)[C@@H](CNC(=O)NC(=O)NC(=O)CI)O[C@H]1n1cnc2c(NC(=O)Nc3ccccc3)ncnc21 (stereo partly specified),87.5%,97.3%,93.2%,76.1%,70.8%,38.5%,99.4%,32.9%
Cc1cc(O)ccc1Sc1ccccc1[N+](=O)[O-],98.7%,93.2%,57.7%,90.2%,118%,98.1%,97.5%,91.1%
COc1ccc(C(=O)OC2C(OC3C(O)COC(O[C@H]4C[C@H]5[C@@H]6CC=C7C[C@@H](O)CC[C@]7(C)[C@H]6CC[C@]5(C)[C@H]4[C@H](C)C(=O)CCC(C)C)C3OC(=O)C(C)C)OCC(O)C2O)cc1 (stereo partly specified),-1.53% (active),14.6%,-1.62% (active),-19.5% (active),3.21% (active),10.3%,59%,36.3%
CC(C)C/C=C/C=C/C(=O)N[C@@H](CC(N)=O)C(=O)N[C@@H]1C(=O)N[C@H](c2ccc(O)cc2)C(=O)N[C@H](CCCN)C(=O)N[C@H]([C@@H](C)O)C(=O)N[C@H](c2ccc(O)cc2)C(=O)N[C@H](c2ccc(O)cc2)C(=O)N[C@H]([C@H](C)O)C(=O)N[C@H](Cc2ccccc2)C(=O)N[C@H](CCCN)C(=O)N[C@H](c2ccc(O[C@H]3O[C@@H](CO)[C@@H](O)[C@@H](O)[C@H]3O[C@@H]3O[C@H](CO)[C@H](O)[C@H](O)[C@@H]3O)cc2)C(=O)N[C@H]([C@H](C)O)C(=O)N[C@H](c2ccc(O)cc2)C(=O)NCC(=O)N[C@H](CC(C)C)C(=O)N[C@H](C)C(=O)N[C@H](c2ccc(O)c(Cl)c2)C(=O)O[C@@H]1C(N)=O,94.9%,-2.76% (active),57.2%,96.3%,54.9%,20.4%,104%,44.3%
CCNC(=O)c1ccc2c(c1)nc(-c1ccc(Cl)cc1)n2-c1cc(C(C)(C)C)[nH]n1,51.7%,41.8%,-20.6% (active),42.7%,14.7%,15.3%,63.4%,38.9%
CCc1c(C)c2ccc(O)c(-c3cc(-c4ccccc4)c(C#N)c(=O)[nH]3)c2oc1=O,85.9%,113%,114%,105%,84.7%,95.7%,111%,96.2%

Structure (SMILES),growth (T-47D breast),growth (BT-549 breast),growth (MDA-MB-435 melanoma),growth (SW-620 colon),growth (MCF7 breast),growth (HCT-116 colon),growth (HCC-2998 colon),growth (KM12 colon)
O=C(CC(=O)c1ccccc1F)Nc1ccc([N+](=O)[O-])cc1,82.5%,89.7%,88.3%,109%,81.3%,90.5%,103%,99.8%
COc1ccc(-c2cc(-c3ccc(OC)cc3)c3sc(=O)[nH]c3n2)cc1,78.6%,92.9%,107%,95.9%,87.4%,96.8%,98.7%,93.9%
S=C(S)Oc1cccc2cccnc12,107%,98.4%,104%,105%,95.8%,95.9%,113%,109%
O=C(/C=C/c1ccco1)c1ccccc1O,77.7%,95.6%,113%,99.7%,41.3%,96.8%,84.4%,99.8%
COc1cc(C2CC(c3ccc(C)cc3)=NN2C=O)ccc1Oc1ccnc2cc(Cl)ccc12 (stereo unspecified),76%,43.8%,99%,102%,79.1%,46.5%,69.6%,104%
CCN1C(=O)N(CC)C2C1N=C(SC)N2/N=C/C=C/c1ccccc1OC (stereo unspecified),54.2%,12.8%,2.95% (active),22.7%,12.9%,6.51% (active),10.5%,4.92% (active)
O=C(Nc1cccc(N=Cc2c(O)ccc3ccccc23)c1)c1ccccc1,85.2%,85.3%,101%,98.6%,86.3%,93.9%,102%,95.6%
C[C@@H]1CC2C3CCC4=CC(=O)C=C[C@]4(C)[C@@]3(Cl)[C@@H](O)C[C@]2(C)[C@@]1(OC(=O)c1ccco1)C(=O)CCl (stereo partly specified),97.1%,27.9%,73.4%,95.3%,58.9%,57.4%,75.9%,76.9%
Clc1ccc(-c2nc(-c3cccs3)no2)cc1,56.9%,102%,107%,91%,33.7%,97.8%,102%,103%
CCN(CC)c1cc(C)c(Cc2c(OC)ccc3ccccc23)cc1C,82.3%,105%,104%,86.1%,90.9%,86.2%,100%,98.1%
CCOc1cc(/C=N\NC(=O)C[N+](C)(C)C)ccc1O,94.1%,117%,109%,110%,105%,111%,104%,109%
O=C1/C(=C/c2ccccc2)SC(=Nc2ccccc2)N1Nc1ccccc1,5.78% (active),-19.3% (active),-25.4% (active),13.1%,1.62% (active),-23.4% (active),20.3%,3.45% (active)
COc1ncnc2[nH]cc(CN3CCN(c4ccc(F)cc4)CC3)c12,104%,107%,91.9%,108%,103%,111%,104%,109%
CCN(CC)c1ccc(/C=N/NC(=O)C[N+](C)(C)C)cc1,101%,103%,110%,101%,96.9%,102%,104%,102%
CC(C)(c1ccccc1)c1cc(O)c(C(C)(C)c2ccccc2)cc1O,-0.998% (active),20.6%,35.1%,31.3%,12.3%,9.74% (active),61%,19.4%
Nc1c(C(=O)Nc2cccc(Cl)c2)sc2nc3c(cc12)C(=O)CCC3,52.9%,66.4%,-39.1% (active),31.3%,16.7%,27.4%,8.27% (active),21.6%
